# Screening results from PubChem.
# Hits are enriched below; roughly 1.4% of the tested compounds scored in any of these assays.
# MazF activator: activators of E. coli MazEF toxin-antitoxin RNase, primary screen, biochemical, fluorescence, uHTS. activation, % at 20 µM. Endoribonuclease toxin MazF (Escherichia coli (strain K12)), P0AE70. FAM/BHQ RNA-DNA oligo cleavage fluorescence, 5 h. AID 504720, 2011. 350,000 compounds, 0.32% hits; in the data active = activation above about 50%
# Target sequence (P0AE70 whole entry, looked up): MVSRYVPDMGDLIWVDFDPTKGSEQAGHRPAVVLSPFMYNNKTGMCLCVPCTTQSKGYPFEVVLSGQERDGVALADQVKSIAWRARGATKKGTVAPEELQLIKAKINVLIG
# CCHF vOTU inh: CCHFV vOTU protease inhibitors, primary screen, biochemical, Pep-AMC substrate, fluorescence. Crimean-Congo hemorrhagic fever virus L polyprotein viral ovarian tumor (vOTU) protease …. inhibition, % at 11.5 µM. 370,000 compounds, 0.55% hits. AID 651958, 2012; in the data active = inhibition above about 30%; note: 0% = vehicle wells with enzyme and 100% = no enzyme wells
# BJeLR lethal: MLPCN primary cell-based screen for lethality selective to Ras in HRASV12 cells; inhibition, % (test concentration not listed); BJeLR (HRASV12) viability, CellTiter-Glo ATP luminescence, 48 h; 300,000 compounds, 0.17% hits; in the data active = inhibition above about 50%
# VHR inh abs: VHR1 phosphatase inhibitors, primary screen, biochemical, absorbance, uHTS. recombinant VHR phosphatase, pNPP absorbance. inhibition, % at 13.3 µM. 290,000 compounds, 0.52% hits; in the data active = inhibition above about 50%
# Target sequence (P51452 whole entry, looked up): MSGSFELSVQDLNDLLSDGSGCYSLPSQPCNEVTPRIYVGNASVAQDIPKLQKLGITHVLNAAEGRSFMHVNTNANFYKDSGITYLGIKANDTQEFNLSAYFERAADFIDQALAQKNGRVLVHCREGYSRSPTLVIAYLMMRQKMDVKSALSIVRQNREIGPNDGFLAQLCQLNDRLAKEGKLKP
# SARS 3CLpro inh-1: SARS-CoV 3CLpro protease inhibitors, primary screen, biochemical, quenched FRET; recombinant SARS-CoV 3CLpro, quenched FRET peptide cleavage; Replicase polyprotein 1ab (Severe acute respiratory syndrome coronavirus), P0C6X7; 290,000 compounds, 0.14% hits; inhibition, % at 6 µM; in the data active = inhibition above about 12%
# SARS 3CLpro inh-2: confirmation of SARS coronavirus 3C-like protease inhibitors, retest, confirmation, biochemical; inhibition, % at 6 µM; AID 1879, 2009; QFRET protease activity assay, 3CLpro; shares compounds with SARS 3CLpro inh-1; 380 compounds, 36% hits; in the data active = inhibition above about 13%
# Active calls of the source: *; . = no result shown.
SMILES,MazF activator,CCHF vOTU inh,BJeLR lethal,VHR inh abs,SARS 3CLpro inh-1,SARS 3CLpro inh-2
CN(C)S(=O)(=O)c1cccc(C(=O)N/N=C\c2ccc(-c3ccccn3)cc2)c1,.,-4.6,.,.,.,.
CCCn1nnc(NC(=O)COc2ccc(C3CCCCC3)cc2)n1,4.2,-6.8,-10.1,21.8,14.1*,1.1
Cc1ccc2c(c1)C1CS(=O)(=O)N(CCc3ccccc3)CN1C2 (stereo not drawn),.,0.7,.,.,.,.
O=C(Nc1ccc(OCC(F)(F)C(F)F)c(C(F)(F)F)c1)c1ccccc1O,3.3,18.6,13.9,6.2,13.2*,15.3*
CCOC(=O)C1CCN(C(=O)c2ccc3c(c2)NC(=O)/C(=C\c2cccc(C)c2)S3)CC1,5.5,9.6,-1.0,-2.4,13.3*,0.6
COc1ccc(NC(=O)c2ccc(-c3ccc([N+](=O)[O-])cc3)o2)cc1,-0.1,13.3,-7.7,6.3,-4.3,.
NC(=S)N/N=C/c1ccc(C23CC4CC(CC(C4)C2)C3)cc1,-37.0,.,3.0,1.0,14.0*,-1.6
C#CCNC(=O)C[C@H]1C[C@@]2(C(=O)OC)C(=C[C@H](C(C)C)O[C@@H]2C2CC2)N(CCc2ccc(OC)c(OC)c2)C1=O,.,-0.2,.,.,.,.
CC(C)(C)OC(=O)NCc1ccc(CNC(=O)c2[nH]cnc2C(=O)N[C@@H](Cc2ccccc2)C(=O)OCc2ccccc2)cc1,2.4,23.1,8.6,24.4,14.0*,7.6
O=C(c1cc2ccccc2cc1O)N1CCN(c2cccc(Cl)c2)CC1,-0.4,0.8,4.8,.,.,.
CC(C)(C)c1ccc(-c2nnc(SCC(=O)c3ccc([N+](=O)[O-])cc3)n2-c2ccc(Cl)cc2)cc1,.,4.1,.,.,.,.
CC(=O)Nc1ccc(NC(=O)CSc2nnc(-c3n[nH]c4c3CCC4)n2N)cc1,.,-1.9,.,.,.,.
Cc1ccc(C(=O)n2cnc3ccccc32)cc1C,-6.0,-11.5,-3.6,-15.2,19.4*,26.4*
Cc1ccc(S(=O)(=O)N(C)[C@H]2C[C@H]3c4cc(-c5ccccc5C)ccc4CCN3C[C@H]2[C@H](C)O)cc1,.,-2.0,.,.,.,.
N#Cc1ccc(Cn2ccc3ccc(-c4ccc5ccn(Cc6ccccc6)c5c4)cc32)cc1,.,2.1,.,.,.,.
Cc1cc(C)c(C)c(S(=O)(=O)N2CCN(C(=O)c3cc(=O)[nH]c4ccccc34)CC2)c1C,-12.0,-18.6,-4.1,22.4,55.1*,53.2*
Cc1ccc(C2CC(c3cccs3)=NN2C(=O)CCl)cc1 (stereo not drawn),-1.4,10.2,63.3*,-9.1,54.7*,70.1*
O=C(Nc1nc(-c2ccccc2)cs1)c1cccc([N+](=O)[O-])c1C(=O)O,1.7,1.3,-4.2,21.9,16.1*,28.4*
C/C(=N\N=C(/N)SC1CC(=O)N(c2ccc(Cl)cc2)C1=O)c1cccs1 (stereo not drawn),-17.6,13.3,-6.9,6.5,12.8*,9.1
CCc1nnc(-n2nc(C)cc2-c2ccccc2)n1N,9.2,2.4,.,6.1,0.0,.
COc1ccc(N2CCN(C(=O)c3cc(=O)[nH]c4ccccc34)CC2)cc1,5.5,-2.1,18.0,37.1,27.0*,26.7*
CC(C)(C)C(=O)NC(=S)Nc1sc2c(c1C#N)CCCCC2,3.6,-16.3,-18.5,10.2,33.6*,2.9
Cc1onc(-c2c(Cl)cccc2Cl)c1C(=O)Nc1ccc2c(c1)OCCO2,10.9,4.1,.,14.1,0.2,.
Cc1ccc(-n2c(N)c(C#N)c(-c3ccccc3)c(C#N)c2=O)cc1,4.0,22.1,2.4,35.1,-0.5,.
O=C(c1c(Cl)nc2sccn12)N1CCN(c2cccc(Cl)c2)CC1,2.4,21.1,44.5,17.2,44.3*,3.4
SMILES,MazF activator,CCHF vOTU inh,BJeLR lethal,VHR inh abs,SARS 3CLpro inh-1,SARS 3CLpro inh-2
O=C(c1cc(=O)[nH]c2ccccc12)N1CCN(c2cccc(C(F)(F)F)c2)CC1,4.8,-2.8,-1.6,5.3,45.9*,44.3*
O=C1C(C2=NC(c3ccccn3)C3C(=O)N(c4ccccc4)C(=O)C23)=C(O)c2ccccc21 (stereo not drawn),-4.5,16.4,-3.1,-7.1,80.4*,3.2
Cc1c(Cl)ccc2c1NC(=O)[C@]21N[C@@H](CCC(N)=O)[C@H]2C(=O)N(c3ccc(F)cc3)C(=O)[C@H]21,0.0,4.8,5.5,14.7,-1.7,.
CN1c2ccc(-c3cccc(F)c3)cc2[C@H]2[C@H](CCN2S(=O)(=O)c2cccc(F)c2)[C@H]1CO,.,6.3,.,.,.,.
CCCCCCN(C(=O)CCl)c1ccccc1,-2.0,-0.2,18.8,33.5,1.2,.
Cc1ccc(C(=O)CSc2nnc(CNc3ccc(C)cc3C)n2Cc2ccco2)cc1,-7.6,1.2,-1.7,6.7,12.7*,5.2
CCN1/C(=C2\OC(=S)N(C)C2=O)Sc2ccccc21,6.9,19.7,-1.8,17.9,-6.6,.
COc1ccc(C(C(=O)NCC2CCCO2)N(C(=O)Cn2nnc3ccccc32)c2ccc(NC(C)=O)cc2)cc1 (stereo not drawn),4.1,8.8,-6.7,1.8,35.4*,29.9*
Cn1c(SC/C=C/c2ccccc2)nnc1-c1cccnc1,.,6.3,.,.,.,.
COCCNC(=O)NC12CC3CC(CC(C3)C1)C2,-14.2,8.0,-3.1,2.8,-4.2,.
S=C(c1ccc(-c2ccccc2Cl)o1)N1CCCCC1,-0.9,2.7,-12.6,-4.7,26.5*,-7.0
COc1cccc(Cn2cc(COC(=O)N3CCCC3)nn2)c1,.,-8.7,.,.,.,.
CC(C)(C)OC(=O)NCc1ccc(CNC(=O)c2[nH]cnc2C(=O)N[C@@H](Cc2ccccc2)C(=O)OC(C)(C)C)cc1,1.9,25.2,6.8,12.7,15.0*,11.8
Nc1nc2ncccc2cc1C(=O)c1c[nH]c2ccccc12,.,6.0,.,.,.,.
Cc1ccccc1CN1CCCCC(NC(=O)C2CCC2)C1=O (stereo not drawn),.,0.5,.,.,.,.
CCC(C)NC(=O)CN1C(=O)COc2ccc(S(=O)(=O)N3CCOCC3)cc21 (stereo not drawn),6.1,-2.6,-0.5,-9.1,3.8,.
CNc1oc(-c2ccc(Cl)cc2)nc1P(=O)(c1ccccc1)c1ccccc1,8.2,22.1,-5.8,-3.3,12.8*,-1.4
CC(=O)Nc1ccc(N(C(=O)Cn2nnc3ccccc32)C(C(=O)NC2CCCC2)c2ccc(O)c(O)c2)cc1 (stereo not drawn),-0.8,6.8,4.4,1.9,19.5*,25.4*
